# Measured values from PubChem BioAssay (NCI).
# The panel holds about 83,000 compounds, 20% with a hit somewhere; the sample as a whole holds those more often.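 The endpoint reported here, percent growth, reads 100 for growth as untreated, 0 for no net growth and -100 for all cells dead.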 Unmarked numbers belong to inactive results. Activity calls are given as the source filed them. The calls were made as follows: active = growth percent below 10; inactive = the rest.
# Legend:
# Test in all cases: NCI-60 one-dose screen, 48 h (100 = growth as untreated, 0 = no growth, -100 = all killed)
# Settings in all cases: 10 µM unless noted
# DU-145 prostate = tested on: DU-145 prostate
# MALME-3M melanoma = tested on: MALME-3M melanoma
# MDA-MB-231 breast = tested on: MDA-MB-231 breast
# RXF 393 renal = tested on: RXF 393 renal
# SF-268 CNS = tested on: SF-268 CNS
# SF-295 CNS = tested on: SF-295 CNS
# SF-539 CNS = tested on: SF-539 CNS
# UACC-257 melanoma = tested on: UACC-257 melanoma
# M14 melanoma = tested on: M14 melanoma
# HCT-15 colon = tested on: HCT-15 colon
# HT29 colon = tested on: HT29 colon
# SNB-75 CNS = tested on: SNB-75 CNS
# U251 CNS = tested on: U251 CNS
# PC-3 prostate = tested on: PC-3 prostate
# SK-MEL-5 melanoma = tested on: SK-MEL-5 melanoma
# UACC-62 melanoma = tested on: UACC-62 melanoma
# LOX IMVI melanoma = tested on: LOX IMVI melanoma
# SK-MEL-28 melanoma = tested on: SK-MEL-28 melanoma
# SNB-19 CNS = tested on: SNB-19 CNS
# K-562 leukemia = tested on: K-562 leukemia
SMILES,growth (DU-145 prostate),growth (MALME-3M melanoma),growth (MDA-MB-231 breast),growth (RXF 393 renal),growth (SF-268 CNS),growth (SF-295 CNS),growth (SF-539 CNS),growth (UACC-257 melanoma),growth (M14 melanoma),growth (HCT-15 colon),growth (HT29 colon),growth (SNB-75 CNS),growth (U251 CNS),growth (PC-3 prostate),growth (SK-MEL-5 melanoma),growth (UACC-62 melanoma),growth (LOX IMVI melanoma),growth (SK-MEL-28 melanoma),growth (SNB-19 CNS),growth (K-562 leukemia)
O=C(CNC1C2CC3CC(C2)CC1C3)Sc1nnc2sc3ccccc3n12 (configuration not stated),110%,95.2%,81.5%,114%,101%,94.2%,94.3%,116%,104%,105%,106%,76.5%,104%,77.4%,93.9%,88.2%,94.5%,112%,,
Nc1nc(-c2ccc(F)cc2)cc(-c2cnn(-c3ccccc3)n2)n1,104%,124%,102%,97.4%,98.8%,107%,106%,95.8%,117%,95.4%,93.5%,,,114%,104%,91.1%,97.2%,107%,104%,
O=C(CO[N+](=O)[O-])Nc1ccc(C(=O)/C=C/c2ccc(Cl)cc2)cc1,79.9%,79.1%,55%,72.5%,44.9%,105%,,61.2%,3.46% (active),58.9%,-23.4% (active),69.7%,14.9%,27.6%,54.5%,49.2%,-60.9% (active),86.8%,87.9%,
CN1CCN(Cc2ccc(NC(=O)c3[nH]ncc3Nc3ncnc4sccc34)cc2)CC1,7.12% (active),16.7%,-4.43% (active),-51.1% (active),-3.74% (active),24%,-30.2% (active),33.9%,22.6%,7.97% (active),17%,-32.5% (active),16.4%,6.12% (active),-5.05% (active),8.83% (active),-1.47% (active),17.8%,,
CN1C2CCC1/C(=C\c1ccc(Cl)cc1)C1=C2[C@@H](c2ccc(Cl)cc2)C(C#N)=C(N)O1 (some centres not stated),94.5%,88%,104%,68.8%,85%,97.8%,94.2%,85.9%,,,65.2%,92.4%,,82.4%,88.9%,75.7%,91.7%,80%,99.8%,
COc1c2ccccc2c(OC)c2[nH]c(=O)ccc12,-95.1% (active),-63.2% (active),69.4%,91.3%,64.4%,-21.4% (active),,40.8%,-46.1% (active),22.1%,46.6%,-21.3% (active),28.4%,67%,,-6.37% (active),12.1%,25.4%,12.2%,
CN(C)CC(=O)Nc1ccc(Cn2nnc3c2C(=O)c2nnn(Cc4ccc(NC(=O)CN(C)C)cc4)c2C3=O)cc1,-96.2% (active),-81.2% (active),-14.2% (active),-77.4% (active),-49.1% (active),-87.4% (active),,-71.1% (active),-89.4% (active),1.94% (active),-52.5% (active),-92.8% (active),-82.1% (active),1.37% (active),-95% (active),-66.1% (active),-30.6% (active),-47.5% (active),-75.1% (active),
Cc1ccc2c(NCCCN(C)C)c3c(C)nn(C)c3nc2c1,,52.7%,47.6%,,33.2%,30.2%,36.5%,31.8%,42.5%,29%,18%,25.5%,,29.2%,51.3%,58.8%,15.5%,57.1%,63%,9.48% (active)
Cn1cc(-c2ccc(-c3cn(C)c4ncccc34)[nH]2)c2cccnc21,94.2%,86.5%,63.8%,10.6%,45.9%,86.3%,,64.6%,76.2%,50.4%,97.6%,59.7%,-44.1% (active),-29.9% (active),9.47% (active),-4.05% (active),21.8%,84.8%,76%,
